Where “and” joins values, the source holds several entries; their conditions need not be identical. Equal values may be shown once. Results filed as inconclusive are left out. More than one record can exist for a structure, and the calls need not agree. Calls of active or inactive are those of the source. Calls follow the shape of the dose curve; as a rule, active = well fitted curve in the direction sought with a large enough effect; inconclusive = small, poorly fitted or top-dose-only effect, or another doubt; inactive = no such curve, though single readings can be large; an effect the other way counts as inactive or inconclusive.
What was measured:
HaCat [1] = test: Cytotoxic Profiling of Annotated Libraries Using Quantitative High-Throughput Screening (AID 1296008); conditions: Five cell lines viability, CellTiter-Glo ATP luminescence, 48-72 h; max response: stronger effect = lower value; also: nearly all actives have a fitted effect of over 60% in size
How it was run: (§1)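 Cytotoxicity was measured as CellTiter-Glo ATP luminescence, read after 10 min at room temperature. Compound treatment of the cells lasted 48 or 72 hr at 37 degrees Celsius in a qHTS format.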

KB-3-1 = test: as above; conditions: Five cell lines viability, CellTiter-Glo ATP luminescence, 48-72 h; max response: stronger effect = lower value
How it was run: as §1

NIH3T3 [2] = test: as above; conditions: Five cell lines viability, CellTiter-Glo ATP luminescence, 48-72 h; max response: stronger effect = lower value
How it was run: as §1

HACAT [3] = test: qHTS assay to identify novel small-molecules to repurpose for Merkel cell carcinoma treatment (AID 1296009); conditions: MCC and control cell lines, CellTiter-Glo viability, 72 h; also: nearly all actives have a fitted effect of over 60% in size
How it was run: (§2)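 72 hr, 37 degree celsius; NPC 8-pt / MIPE 11-pt dose response; compound pinned in DMSO; CellTiter-Glo, 10 min RT, luminescence; normalized to no-cell and DMSO controls.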

HEK293T [4] = test: as above; conditions: MCC and control cell lines, CellTiter-Glo viability, 72 h; at 44.8 µM (top of the series) unless noted
How it was run: as §2

MCC-13 = test: as above; conditions: MCC and control cell lines, CellTiter-Glo viability, 72 h; series mostly up to 46 µM
How it was run: as §2

MCC-26 = test: as above; conditions: MCC and control cell lines, CellTiter-Glo viability, 72 h; series mostly up to 46 µM
How it was run: as §2

MKL-1 = test: as above; conditions: MCC and control cell lines, CellTiter-Glo viability, 72 h; series mostly up to 46 µM
How it was run: as §2

MKL-2 = test: as above; conditions: MCC and control cell lines, CellTiter-Glo viability, 72 h; series mostly up to 46 µM
How it was run: as §2

UISO = test: as above; conditions: MCC and control cell lines, CellTiter-Glo viability, 72 h; series mostly up to 46 µM
How it was run: as §2

WaGa = test: as above; conditions: MCC and control cell lines, CellTiter-Glo viability, 72 h; series mostly up to 46 µM
How it was run: as §2

C33A = test: Primary qHTS to identify gynecologic anti-cancer compounds using libraries of approved drugs and bioactive compounds (AID 1345084); conditions: Gynecologic cancer cell panel viability, ATPlite luminescence, 48 h; series mostly up to 57.5 µM; also: nearly all actives have a fitted effect of over 55% in size
How it was run: (§3)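 48 h compound exposure at 37 C, 5% CO2; five-point qHTS. ATPlite luminescence readout of cell ATP.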

CAOV3 = test: as above; conditions: Gynecologic cancer cell panel viability, ATPlite luminescence, 48 h; series mostly up to 57.5 µM
How it was run: as §3

CASKI = test: as above; conditions: Gynecologic cancer cell panel viability, ATPlite luminescence, 48 h; series mostly up to 57.5 µM
How it was run: as §3

Es-2 = test: as above; conditions: Gynecologic cancer cell panel viability, ATPlite luminescence, 48 h; series mostly up to 57.5 µM
How it was run: as §3

HeLa = test: as above; conditions: Gynecologic cancer cell panel viability, ATPlite luminescence, 48 h; series mostly up to 57.5 µM
How it was run: as §3

Hek293T [5] = test: as above; conditions: Gynecologic cancer cell panel viability, ATPlite luminescence, 48 h, control line for the selectivity index; series mostly up to 57.5 µM
How it was run: as §3

JEG-3 = test: as above; conditions: Gynecologic cancer cell panel viability, ATPlite luminescence, 48 h; series mostly up to 57.5 µM
How it was run: as §3

OV90 = test: as above; conditions: Gynecologic cancer cell panel viability, ATPlite luminescence, 48 h; series mostly up to 57.5 µM
How it was run: as §3

NIH3T3 [6] = test: qHTS assay to identify novel small-molecules to repurpose for Merkel cell carcinoma treatment (AID 1296009); conditions: MCC and control cell lines, CellTiter-Glo viability, 72 h; at 44.8 µM (top of the series) unless noted; also: nearly all actives have a fitted effect of over 60% in size
How it was run: as §2

[7] = at 44.8 µM (top of the series) unless noted
% is scaled to controls: 0 for no effect and ±100 for the full control effect; potency is read from the fitted curve at half-maximal effect.

Cc1cc(O)c(C(C)C)cc1Cl
inactive: outcome (HaCat [1]) | max response (KB-3-1) 1.71% | max response (NIH3T3 [2]) 2.6% | outcome (HACAT [3]; [7]) | outcome (HEK293T [4]) | Potency (MCC-13) | Potency (MCC-26) | Potency (MKL-1) | Potency (MKL-2) | Potency (UISO) | Potency (WaGa) | Potency (C33A) | Potency (CAOV3) | Potency (CASKI) | Potency (Es-2) | Potency (HeLa) | Potency (Hek293T [5]) | Potency (JEG-3) | Potency (OV90)

CC(=O)N(O)CCCCCNC(=O)CCC(=O)N(O)CCCCCNC(=O)CCC(=O)N(O)CCCCCN
inactive: max response (HaCat [1]) -20.9% | max response (KB-3-1) 1.85% | Potency (CASKI) | Potency (HeLa)
active: Potency (HaCat [1]) 1.32 µM | Potency (MKL-1) 3.35 µM | Potency (WaGa) 10.6 µM | Potency (OV90) 6.31 µM

Cc1nc2n(c(=O)c1CCN1CCC(c3noc4cc(F)ccc34)CC1)CCC[C@H]2O
inactive: outcome (HaCat [1]) | max response (KB-3-1) -12.7% and -2.14% | max response (NIH3T3 [2]) 1.23% | outcome (NIH3T3 [2]) | outcome (HACAT [3]; at 17.4 µM (top of the series)) | outcome (HACAT [3]; at 44.8 µM (top of the series)) | outcome (HEK293T [4]) | Potency (MCC-13) | Potency (MKL-1) | Potency (MKL-2) | outcome (NIH3T3 [6]) inactive [at 17.4 µM] | Potency (UISO) | Potency (WaGa) | Potency (C33A) | Potency (CAOV3) | Potency (CASKI) | Potency (Es-2) | Potency (HeLa) | Potency (Hek293T [5]) | Potency (JEG-3) | Potency (OV90)

CCCN1CCCC[C@H]1C(=O)Nc1c(C)cccc1C
inactive: outcome (HaCat [1]) | max response (KB-3-1) -10% | max response (NIH3T3 [2]) -2.9% | outcome (HACAT [3]; [7]) | Potency (MCC-13) | Potency (MCC-26) | Potency (MKL-1) | Potency (MKL-2) | Potency (UISO) | Potency (WaGa) | Potency (C33A) | Potency (CAOV3) | Potency (CASKI) | Potency (Es-2) | Potency (HeLa) | Potency (Hek293T [5]) | Potency (JEG-3) | Potency (OV90)

COc1ccc(CN2CCN(C(c3ccc(F)cc3)c3ccc(F)cc3)CC2)c(OC)c1OC
inactive: max response (HaCat [1]) -19.9% | outcome (HaCat [1]) | max response (KB-3-1) 6.7% | max response (NIH3T3 [2]) 1.96% and 2.43% | outcome (HACAT [3]; [7]) | Potency (MCC-13) | Potency (MCC-26) | Potency (C33A) | Potency (CAOV3) | Potency (CASKI) | Potency (Es-2) | Potency (HeLa) | Potency (Hek293T [5]) | Potency (JEG-3) | Potency (OV90)

CC(=O)O[C@]1(C(C)=O)CC[C@H]2[C@@H]3C[C@H](C)C4=CC(=O)CC[C@]4(C)[C@H]3CC[C@@]21C
inactive: max response (HaCat [1]) -32.7% and 2.19% | max response (KB-3-1) 9.44% | outcome (KB-3-1) | max response (NIH3T3 [2]) -18.3% | outcome (NIH3T3 [2]) | Potency (MCC-13) | Potency (MCC-26) | Potency (MKL-1) | Potency (MKL-2) | outcome (NIH3T3 [6]) | Potency (UISO) | Potency (WaGa) | Potency (C33A) | Potency (CAOV3) | Potency (CASKI) | Potency (Es-2) | Potency (HeLa) | Potency (Hek293T [5]) | Potency (JEG-3) | Potency (OV90)

O=C(O)CNC(=O)c1ccccc1
inactive: outcome (HaCat [1]) | max response (KB-3-1) -0.856% | outcome (NIH3T3 [2]) | outcome (HACAT [3]; [7]) | Potency (MCC-13) | Potency (MCC-26) | Potency (MKL-1) | Potency (MKL-2) | outcome (NIH3T3 [6]) | Potency (UISO) | Potency (WaGa) | Potency (C33A) | Potency (CAOV3) | Potency (CASKI) | Potency (Es-2) | Potency (HeLa) | Potency (Hek293T [5]) | Potency (JEG-3) | Potency (OV90)

CN(C)CCOc1ccccc1Cc1ccccc1
inactive: outcome (HaCat [1]) | max response (KB-3-1) -14.6% | max response (NIH3T3 [2]) -2.31% | outcome (HACAT [3]; [7]) | Potency (MCC-13) | Potency (MCC-26) | Potency (MKL-1) | Potency (MKL-2) | Potency (UISO) | Potency (WaGa) | Potency (C33A) | Potency (CAOV3) | Potency (CASKI) | Potency (Es-2) | Potency (HeLa) | Potency (Hek293T [5]) | Potency (JEG-3) | Potency (OV90)

Cc1c(C(C)C)c(=O)n(-c2ccccc2)n1C
inactive: outcome (HaCat [1]) | max response (KB-3-1) -0.49% | max response (NIH3T3 [2]) 0.732% | outcome (HACAT [3]; [7]) | outcome (HEK293T [4]) | Potency (MCC-13) | Potency (MCC-26) | Potency (MKL-1) | Potency (MKL-2) | Potency (UISO) | Potency (WaGa) | Potency (C33A) | Potency (CASKI) | Potency (HeLa) | Potency (Hek293T [5]) | Potency (JEG-3) | Potency (OV90)

CN=C(NC#N)Nc1ccc(C2=NNC(=O)CC2C)cc1 (centres undefined)
inactive: outcome (HaCat [1]) | max response (KB-3-1) 6.06% | max response (NIH3T3 [2]) -5.93% | outcome (HACAT [3]; [7]) | outcome (HEK293T [4]) | Potency (MCC-13) | Potency (MCC-26) | Potency (MKL-1) | Potency (MKL-2) | Potency (UISO) | Potency (WaGa) | Potency (C33A) | Potency (CAOV3) | Potency (CASKI) | Potency (Es-2) | Potency (HeLa) | Potency (Hek293T [5]) | Potency (JEG-3) | Potency (OV90)

COc1cc(/C=C/C(=O)O[C@H]2CC[C@]34C[C@]35CC[C@]3(C)[C@@H]([C@H](C)CCC=C(C)C)CC[C@@]3(C)[C@@H]5CC[C@H]4C2(C)C)ccc1O
inactive: outcome (HaCat [1]) | max response (KB-3-1) 0.76% and -6.22% | max response (NIH3T3 [2]) 0.391% | outcome (HACAT [3]; [7]) | Potency (MCC-13) | Potency (MCC-26) | Potency (MKL-1) | Potency (MKL-2) | Potency (UISO) | Potency (WaGa) | Potency (C33A) | Potency (CAOV3) | Potency (CASKI) | Potency (Es-2) | Potency (HeLa) | Potency (Hek293T [5]) | Potency (JEG-3) | Potency (OV90)

Cc1ncc(CSSCc2cnc(C)c(O)c2CO)c(CO)c1O
inactive: outcome (HaCat [1]) | max response (KB-3-1) -0.0269% | max response (NIH3T3 [2]) 4.82% | outcome (HACAT [3]; [7]) | outcome (HEK293T [4]) | Potency (MCC-13) | Potency (MCC-26) | Potency (MKL-1) | Potency (MKL-2) | Potency (UISO) | Potency (WaGa) | Potency (C33A) | Potency (CAOV3) | Potency (CASKI) | Potency (Es-2) | Potency (HeLa) | Potency (Hek293T [5]) | Potency (JEG-3) | Potency (OV90)

CC(=O)[C@H]1CC[C@H]2[C@@H]3C[C@H](C)C4=CC(=O)CC[C@]4(C)[C@H]3[C@@H](O)C[C@]12C
inactive: max response (HaCat [1]) -3.2% | max response (KB-3-1) 30.5% | outcome (NIH3T3 [2]) | Potency (MCC-13) | Potency (MCC-26) | Potency (MKL-1) | Potency (MKL-2) | outcome (NIH3T3 [6]) | Potency (UISO) | Potency (WaGa) | Potency (C33A) | Potency (CAOV3) | Potency (CASKI) | Potency (Es-2) | Potency (Hek293T [5]) | Potency (JEG-3) | Potency (OV90)
active: Potency (HeLa) 15.8 µM

From PubChem BioAssay (NCATS)
